Reference: PubChem BioAssay (NCATS)
Results filed as inconclusive are left out. Active and inactive are the calls of the source. Calls follow the shape of the dose curve; as a rule, active = well fitted curve in the direction sought with a large enough effect; inconclusive = small, poorly fitted or top-dose-only effect, or another doubt; inactive = no such curve, though single readings can be large; an effect the other way counts as inactive or inconclusive.

Legend:
[1] = qHTS assay for measurement of the activity of small molecule inhibitors on Zika virus induced Caspase-3 activity in human iPSC derived neural progenitor cells (hNPCs) (AID 1224857); also: nearly all actives have a fitted effect of over 65% in size
Method in brief: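 hNPCs seeded 350 cells/well, cultured 16–20 h; compounds added 1 h before ZIKV (2 FFU/cell), 37 C 6 h. Caspase-Glo 3/7 luminescence after 30 min RT; % inhibition from induction scaled to uninfected (0%) and infected (100%) wells.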

[2] = qHTS assay for measurement of the activity of small molecule inhibitors on Zika virus induced Caspase-3 activity in human astrocytoma cells (AID 1224859)
Method in brief: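 Luminescence read-out (Caspase-Glo 3/7, 30 min RT) of caspase activity in SNB-19 cells infected 6 h with ZIKV, 2 FFU/cell, after 1 h compound pretreatment; % inhibition from induction normalised to uninfected (0%) and infected (100%) wells.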

[3] = NS1 protein of Zika virus - qHTS assay to identify small molecule inhibitors in human HEK 293 cells (AID 1347053); also: series mostly up to about 46 µM; nearly all actives have a fitted effect of over 55% in size
Method in brief: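 Read-out is a two-antibody TR-FRET for ZIKV NS1, normalized between uninfected cells and infected cells. Compound added 1 h before MR766 infection at MOI 0.5; human HEK 293 cells incubated 24 h, 37 C.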

[4] = qHTS of pediatric cancer cell lines to identify multiple opportunities for drug repurposing: Primary screen for TC32 cells (AID 1347089); also: nearly all actives have a fitted effect of over 60% in size
Method in brief: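 qHTS, TC32, 48 h drug treatment, CellTiter-Glo luminescence as a proxy for metabolically active cells; primary top concentration 46 µM (MIPE 11-pt, NPC 8-pt); confirmatory 11-pt.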

[5] = qHTS of pediatric cancer cell lines to identify multiple opportunities for drug repurposing: Primary screen for DAOY cells (AID 1347090); also: series mostly up to about 46 µM; nearly all actives have a fitted effect of over 55% in size
Method in brief: (§1)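 Viability measured as metabolically active cells via CellTiter-Glo luminescence following 48 hours of compound exposure, 11-point dilutions in confirmatory testing. 500-1,000 cells/well plated 5 hours before dosing; controls were DMSO and 2.3 µM bortezomib.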

[6] = qHTS of pediatric cancer cell lines to identify multiple opportunities for drug repurposing: Primary screen for SJ-GBM2 cells (AID 1347091)
Method in brief: as §1

[7] = qHTS of pediatric cancer cell lines to identify multiple opportunities for drug repurposing: Primary screen for A673 cells (AID 1347092); also: nearly all actives have a fitted effect of over 45% in size
Method in brief: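 Luminescence from CellTiter-Glo, taken after 15 min at room temperature, served as the proxy for metabolically active cells following 48 h treatment. Both potency and efficacy were taken from curves fitted to the titration data.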

[8] = qHTS of pediatric cancer cell lines to identify multiple opportunities for drug repurposing: Primary screen for BT-37 cells (AID 1347094); also: series mostly up to about 57 µM
Method in brief: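 Cells plated at 500-1,000/well in growth medium, compounds added after 5 h. MIPE tested at 11 points (from 0.78 nM), NPC at 8 points (from 0.59 nM). CellTiter-Glo luminescence after 48 h; concentration-response curves from primary screen.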

[9] = qHTS of pediatric cancer cell lines to identify multiple opportunities for drug repurposing: Primary screen for SK-N-MC cells (AID 1347093); also: series mostly up to about 46 µM
Method in brief: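 Metabolically active cells were quantified by ATP-dependent luminescence (CellTiter-Glo, 15 min at room temperature) following 48 h treatment. Cells had been plated at 500-1,000 per well and settled for 5 h beforehand.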

Measured: Potency

CC(C)C(=O)OCc1cccc(OC(=O)[C@@H]2N3C(=O)[C@@H](NC(=O)Cc4ccccc4)[C@H]3SC2(C)C)c1
not listed: [9]
inactive: all other assays above

CCN(CC)CC(=O)Nc1c(C)cccc1C(=O)OC
not listed: [7]
inactive: all other assays above

O=C(CS(=O)Cc1ccco1)NC/C=C\COc1cc(CN2CCCCC2)ccn1 (stereo unspecified)
not listed: [7]
inactive: all other assays above

C[C@@H]1C[C@H]2[C@@H]3CCC4=CC(=O)C=C[C@]4(C)[C@@]3(F)[C@@H](O)C[C@]2(C)[C@@]1(O)C(=O)COC(=O)c1ccncc1
not listed: [9]
inactive: all other assays above

C/C(=N/NC(=O)c1ccncc1)C(=O)O
not listed: [9]
inactive: all other assays above

CN(C)CCOC1=Cc2ccccc2Sc2ccc(Cl)cc21
not listed: [7] | [8]
inactive: all other assays above

NC(=O)COCCN1CCN(C(c2ccccc2)c2ccc(Cl)cc2)CC1 (stereo unspecified)
not listed: [7] | [9]
inactive: all other assays above

Nc1nc2ccccc2n1Cc1ccc(F)cc1
not listed: [7]
inactive: all other assays above

O=C(OCC(O)CO)c1ccccc1Nc1ccnc2c(C(F)(F)F)cccc12 (stereo unspecified)
not listed: [9]
inactive: all other assays above

CCOCCn1c(C2CCN(CCc3ccc(C(C)(C)C(=O)O)cc3)CC2)nc2ccccc21
not listed: [9]
inactive: all other assays above

CN1CCCN=C1/C=C/c1cccs1
not listed: [9]
inactive: all other assays above

COC(=O)/C=C\C(=O)OC
not listed: [7]
inactive: all other assays above

CCC[C@H](N[C@@H](C)C(=O)N1[C@H](C(=O)O)C[C@@H]2CCCC[C@@H]21)C(=O)OCC
not listed: [7] | [9]
inactive: all other assays above
